Assay outcomes: PubChem, several laboratories
Most compounds without a hit are left out; they make up all but 3.9% or so of the library.
aSyn UTR inh – MLPCN primary screen, SNCA 5' untranslated region | alpha-synuclein 5'UTR reporter, inhibitor activity | inhibition, % (tested at 7.5 µM) | 0.82% of 300,000 active; in the data active = inhibition above about 60%; inconclusive = no clear call, values can overlap the other calls;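 note: H4 neuroglioblastoma cells stably carrying SNCA 5'UTR luciferase fusion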
C8 TRAIL sens – sensitizes caspase-8 expressing cells to TRAIL; 1% of 360,000 active; inhibition (viability loss, TRAIL sensitization), % at 10 µM; NB7+C8 cells + TRAIL, ATPlite viability luminescence;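 active = compounds causing at least 50% loss of cell viability in the single-dose screen, relative to plate controls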
HSP90 inh – blocks HSP90-mediated luciferase refolding in reticulocyte lysate; Rabbit reticulocyte lysate, luciferase refolding luminescence, 3 h; inhibition, % at 5.6 µM; 0.91% of 290,000 active; AID 1789;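 active = inhibition above the screen-wide mean plus 3 SD, computed separately per campaign, cut at about 16% in these data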;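 note: inhibitors lower the luminescence because luciferase stays unfolded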
TWEAK Fn14 block – inhibitors of TWEAK-Fn14 interaction signaling. TWEAK-stimulated Fn14 reporter cells, luciferase luminescence, 8 h. inhibition, % at 10 µM. 2% of 360,000 active. AID 1159606; in the data active = inhibition above about 50%
HIF-2a inh – HIF-2a inhibition; 0.72% of 360,000 active; inhibition, % at 18.8 µM; 786-0 RCC cells HIF-2a reporter, luciferase luminescence, overnight; AID 624352;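 active = inhibition of the luminescence signal of 40% or more relative to plate controls, in a single-dose primary screen at 18.75 µM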
TROY signal inh – inhibitors of TROY-dependent NF-kB signaling; Q293 LMP1-TROYcd NF-kB luciferase reporter, 4 h; inhibition, % at 10 µM; 0.98% of 360,000 active;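 active = compounds whose plate-normalised and pattern-corrected inhibition of the luciferase reporter signal at the single screening dose is 50% or more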
HSP90 inh confirm – HSP90 inhibition, confirmation assay; shares compounds with HSP90 inh; rabbit reticulocyte lysate, luciferase refolding luminescence, 3 h; inhibition, % at 5.9 µM; 64% of 2,300 active; AID 1846; in the data active = inhibition above about 18%
FLuc counter – firefly luciferase inhibition, HSP90 counter-screen. inhibition, % at 5.9 µM. 48% of 2,300 active. shares compounds with HSP90 inh. AID 1847. purified native firefly luciferase, luminescence;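 active = inhibition above the mean inhibition of all tested sample wells plus 3 SD, cut at about 10% in these data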
Target sequence (P08659 whole entry, looked up): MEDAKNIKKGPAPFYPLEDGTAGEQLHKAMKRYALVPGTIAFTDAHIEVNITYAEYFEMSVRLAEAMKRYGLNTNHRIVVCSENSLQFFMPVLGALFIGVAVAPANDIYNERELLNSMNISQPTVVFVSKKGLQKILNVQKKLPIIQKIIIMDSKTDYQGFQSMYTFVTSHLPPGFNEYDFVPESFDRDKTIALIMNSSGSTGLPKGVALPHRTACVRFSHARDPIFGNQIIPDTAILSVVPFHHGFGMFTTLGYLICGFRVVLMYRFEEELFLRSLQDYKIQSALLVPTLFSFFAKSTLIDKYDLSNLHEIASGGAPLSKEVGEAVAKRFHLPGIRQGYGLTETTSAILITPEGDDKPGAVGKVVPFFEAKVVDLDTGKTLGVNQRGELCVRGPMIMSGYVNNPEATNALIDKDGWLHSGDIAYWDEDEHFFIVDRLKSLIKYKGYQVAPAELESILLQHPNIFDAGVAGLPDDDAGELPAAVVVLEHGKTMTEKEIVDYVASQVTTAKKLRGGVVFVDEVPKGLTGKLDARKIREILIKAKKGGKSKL
A number is an active result; i = inactive; ? = inconclusive; nt = no result given.

SMILES | aSyn UTR inh | C8 TRAIL sens | HSP90 inh | TWEAK Fn14 block | HIF-2a inh | TROY signal inh | HSP90 inh confirm | FLuc counter
CC(C)(C)CN1CCN(Cc2cccnc2)CC1CCO (stereo not drawn) | i | i | i | i | i | i | nt | nt
CC(c1ccccc1)n1c(-c2cccs2)nc2c(c(=O)c3ccccc3n2C)c1=O (stereo not drawn) | i | i | 25.2 | i | i | i | i | i
O=C(Nc1nc(-c2ccccc2)cs1)c1ccccc1F | i | i | i | i | i | i | nt | nt
CNC(=O)OC1CC2CC1[C@H]1CCCCN1C2=O (stereo partly drawn) | nt | i | nt | i | i | i | nt | nt
O=C(Nc1nc(-c2ccc3c(c2)OCCO3)cs1)c1ccco1 | i | i | 18 | i | i | i | 20 | 9.9
Cc1ccc(-c2cc(C(=O)N3CCOCC3)no2)cc1 | 66.9 | 69.2 | 62.0 | 85.6 | i | 67.4 | 68.4 | 56.7
C=C1C2(C(=O)NCc3ccco3)CCC(C2)C1(C)C (stereo not drawn) | i | i | 20 | i | i | i | i | i
Oc1ccccc1C1OCC2(CO1)COC(c1ccccc1O)OC2 (stereo not drawn) | i | i | i | i | i | i | nt | nt
Cc1ccc(S(=O)(=O)N2CCOCC2)cc1C(=O)N1CCN(S(=O)(=O)c2ccccc2F)CC1 | nt | i | nt | i | i | i | nt | nt
Cc1ccc(S(=O)(=O)N(C(=O)c2ccncc2)c2ccc(OC(=O)c3ccncc3)cc2)cc1 | i | i | i | i | i | i | nt | nt
COc1ccc2c(c1)NC(C)(C)C=C2C | i | i | i | i | i | i | nt | nt
COc1ccc(-c2cc(C)nc3c(-c4ccccc4)cnn23)cc1 | i | i | 21 | 65 | i | 66 | 45 | 28
CCCc1c(-c2ccc(Cl)cc2)ncn1Cc1cccc(-c2ccccc2)c1 | nt | i | nt | nt | i | nt | nt | nt
Oc1ccc(-c2csc(NCc3ccco3)n2)cc1 | i | i | i | i | i | i | nt | nt
Cc1cc(C(=O)Nc2ccccn2)cs1 | nt | i | 25 | i | i | i | 16 | i
c1ccc(-c2cn3c4c(sc3n2)CCCC4)cc1 | 117 | 85 | 33 | 89 | i | 72 | 83 | 80
COC(=O)c1ccccc1NC1=C/C(=N\S(=O)(=O)c2ccc(C(=O)O)cc2)c2ccccc2C1=O | i | 69 | 77 | 94 | i | i | 92 | i
CC(C)(C)c1ccc(-c2nc3cc(N)ccc3o2)cc1 | i | 72 | 31 | 69 | i | 64 | 42 | 45
CC(C)(C)c1ccc(-c2conc2N)cc1 | nt | i | 69 | i | i | i | i | i
CCOC(=O)Cc1csc(NC(=O)/C=C\c2ccccc2)n1 | i | i | i | i | i | i | nt | nt
COc1ccc2cc3cc(C(=O)NCc4ccc5c(c4)OCO5)oc3nc2c1 | i | i | i | i | i | i | nt | nt
Cc1ccccc1C(=O)Nc1nnc(SCC(=O)NCc2ccco2)s1 | i | 59 | 18 | i | i | i | 27 | 15
COCCN1C(=O)c2ccccc2C1c1nc2ccccc2[nH]1 (stereo not drawn) | nt | i | nt | i | i | i | nt | nt
Cc1ccc(S(=O)(=O)n2nc(C)cc2C)cc1 | i | i | i | i | i | i | nt | nt
CCOc1ccc(Nc2ncnc3c2cnn3Cc2ccccc2)cc1 | i | i | 23 | i | i | i | i | i
SMILES | aSyn UTR inh | C8 TRAIL sens | HSP90 inh | TWEAK Fn14 block | HIF-2a inh | TROY signal inh | HSP90 inh confirm | FLuc counter
c1cc2c(cc1Nc1nc(-c3ccc4c(c3)OCO4)cs1)OCCO2 | i | i | 37 | 56 | i | i | 23 | i
O=C(N/N=C/C(Br)=C\c1ccccc1)c1n[nH]c2c1CCC2 | i | i | i | i | i | i | nt | nt
Cc1ccc(S(=O)(=O)/N=C2\C=C(Nc3cccc(C(=O)O)c3)C(=O)c3ccccc32)cc1 | i | i | 96 | 94 | i | i | 92 | i
Cc1cc(-c2ccccc2)n2ncc(-c3ccccc3)c2n1 | i | 62 | 22 | 89 | i | 74 | 61 | 55
COc1nc(C)cc(C)c1S(=O)(=O)c1ccccc1 | i | i | 18 | i | i | i | i | i
CCn1c(C)cs/c1=N\S(=O)(=O)c1ccccc1 | i | i | nt | i | i | i | nt | nt
Cc1cc[n+](-c2[nH]c(=O)sc2/C=N/N=C(\[O-])c2ccccc2)cc1C | i | i | 18 | i | i | i | i | i
COc1cccc(C(=O)O/N=C(\N)c2ccccn2)c1OC | i | i | 53 | 81 | i | i | 64 | 72
Cc1ccc(-c2noc(CCC(=O)NCc3ccco3)n2)cc1 | i | i | 24 | i | i | i | i | i
Cc1nc2ccccc2c2oc(C(=O)N3CC(C)CC(C)C3)cc12 (stereo not drawn) | i | i | i | i | i | i | nt | nt
c1ccc(CNc2nc(-c3ccccn3)nc3ccccc23)cc1 | i | i | i | i | i | i | nt | nt
O=C(/C=C/c1ccco1)N1CCc2ccccc21 | i | i | 24 | i | i | i | 41 | 25
Cc1ccc(NC(=S)Nc2cccc3ccccc23)cc1F | i | i | 19 | i | i | i | 30 | i
Cc1nnc(Cc2ccccc2)c2n[nH]c(C)c12 | nt | i | nt | i | i | i | nt | nt
CCOC(=O)C(C)Sc1nnc(NC(=O)c2ccc3c(c2)OCO3)s1 (stereo not drawn) | i | i | i | i | i | i | nt | nt
CC(CNC(=O)CN1C(=O)NC2(CCOc3ccccc32)C1=O)c1ccccc1 (stereo not drawn) | nt | i | nt | i | i | i | nt | nt
c1ccc(-n2ncc3c(N4CCCCC4)ncnc32)cc1 | 94 | 86 | 56 | 95 | i | 71 | 80 | 74
CCCc1ccc(C(=O)O/N=C(\N)c2ccccn2)cc1 | 72 | 89 | 78 | 99 | 63 | 83 | 75 | 89
COC(=O)c1ccc(COc2ccc(C=O)cc2)o1 | i | i | i | i | i | i | nt | nt
Cc1nn(-c2ccccc2)c2sc(-c3n[nH]c(=S)o3)cc12 | i | i | 19 | i | i | i | i | i
COc1ccc(N2C(c3ccsc3)=Cc3cc4c(cc3C2c2c[nH]c3ccccc23)OCO4)cc1 (stereo not drawn) | nt | i | nt | i | i | i | nt | nt
COc1ccc(C(=O)/C=C/c2ccc(OC(=O)c3cc(OC)c(OC)c(OC)c3)cc2)cc1 | i | i | i | i | i | i | nt | nt
CC(C)c1ccc2oc(-c3ccc(N)cc3)nc2c1 | i | 80 | 23 | 81 | i | i | 50 | 46
O=C(Cc1cccnc1)N[C@@H]1CC[C@H](CCn2cc(Cc3ccccc3)nn2)O[C@@H]1CO | nt | i | nt | nt | i | nt | nt | nt
N/C(=N\OC(=O)c1ccc2ccccc2c1)c1ccccn1 | 96 | 71 | 66 | 96 | i | 86 | 59 | 79
